Compounds with a hit are over-represented: about 19% of the library has one in this group of screens.
DT40 TDP1 no CPT: qHTS for Inhibitors of human tyrosyl-DNA phosphodiesterase 1 (TDP1): qHTS in cells in absence of CPT | DT40 Tdp1-/- hTDP1 cells, no CPT, ATP luminescence, 48 h | Potency, µM (doses to about 46.2 µM), most hits filed as inhibitors | 420,000 tested, 15% active; further: nearly all actives have a fitted effect of over 55% in size
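Growth of hTDP1-complemented DT40 Tdp1-knockout cells is measured by ATP luminescence after at least 48 hr compound exposure at 37 °C, with DMSO substituting for the 20 nM CPT used in the parallel screen.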
TDP1 cell CPT: DT40-hTDP1 cell growth loss with CPT; chicken DT40 Tdp1-/-;hTDP1 cells + 20 nM CPT, ATP luminescence, 48 h; Potency, µM (top dose mostly 46.2 µM), most hits filed as inhibitors; 420,000 tested, 12% active; AID 686979; further: nearly all actives have a fitted effect of over 55% in size
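Chicken DT40 Tdp1-/- cells stably complemented with human TDP1 were seeded at 400 cells/well in medium containing 20 nM camptothecin, exposed to pin-transferred compounds, and grown at 37 °C for at least 48 hr. Viability was read as ATP luminescence.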
KB-V1 cytotox: KB-V1 MDR subline cytotoxicity. KB-V1 MDR cells viability, CellTiter-Glo, 72 h. Potency, µM (titrated, usually from 46.1 µM), most hits filed as cytotoxic. 400,000 tested, 3.4% active. AID 1347076; further: nearly all actives have a fitted effect of over 60% in size
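Compound-treated KB-V1 multidrug-resistant cells, 72 h, 37 degrees C; viability by CellTiter-Glo. Fitted qHTS curves give the values.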
HT1080-NT tox: kills 2HG-producing HT-1080-NT fibrosarcoma cells; Potency, µM (titrated, usually from 46.1 µM), most hits filed as cytotoxic; HT-1080-NT fibrosarcoma viability, CellTiter-Glo ATP luminescence, 48 h; AID 686970; 360,000 tested, 1.6% active;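 further: NT is the 2HG producing partner of a matched IDH1 knockdown line; nearly all actives have a fitted effect of over 55% in size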
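HT-1080-NT; 750 cells/well; 5% FBS RPMI; 48 h compound, 37 degrees C; CellTiter-Glo luminescence; curve fitting and curve-class assignment.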
KB-3-1 cytotox: KB-3-1 parental cell cytotoxicity; KB-3-1 viability, CellTiter-Glo ATP luminescence, 72 h; Potency, µM (series often up to 46.1 µM), usual class: cytotoxic; 400,000 tested, 1.4% active; further: nearly all actives have a fitted effect of over 60% in size
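72 h, 37 °C compound treatment of KB-3-1 parental cells; CellTiter-Glo added, 10 min, luminescence read. Data corrected against DMSO-only plates and normalized before curve fitting.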
HT1080 IDH1KD tx: kills HT-1080 cells with IDH1 knockdown | HT-1080 IDH1 knockdown viability, ATP luminescence, 48 h | AID 686971 | 360,000 tested, 2% active | Potency, µM (doses to about 46.1 µM), most hits filed as cytotoxic
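After a 2 h attachment period, IDH1KD HT-1080 cells took pin-transferred compound for 48 h at 37 °C; ATP-based luminescence after 10 min room-temperature reagent incubation reported viability.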
Of the large screens only hits and unclear results are named; the others gave an inactive call. The call rests on the fitted dose curve; in most records, active means well fitted curve in the direction sought with a large enough effect; inconclusive means small, poorly fitted or top-dose-only effect, or another doubt; inactive means no such curve, though single readings can be large; an effect the other way counts as inactive or inconclusive.

S=C(NC1CCCC1)N1CCN(C/C=C/c2ccccc2)CC1	DT40 TDP1 no CPT 20.6µM, TDP1 cell CPT inconclusive, HT1080-NT tox inconclusive, KB-3-1 cytotox inconclusive
COc1cc(C=C2C(=O)C=CC2=O)ccc1O	DT40 TDP1 no CPT 0.26µM, TDP1 cell CPT 0.16µM, HT1080-NT tox 15µM, KB-3-1 cytotox 21µM, HT1080 IDH1KD tx 23µM
Cc1c(C(=O)NCc2cccc(C(F)(F)F)c2)sc(=O)n1Cc1ccc(S(=O)(=O)N(C)C)cc1	DT40 TDP1 no CPT inconclusive, TDP1 cell CPT 21µM, KB-V1 cytotox inconclusive, KB-3-1 cytotox inconclusive
COc1ccc(/C=C2\SC(=S)N(CCC(=O)N3CCOCC3)C2=O)cc1	DT40 TDP1 no CPT inconclusive, TDP1 cell CPT inconclusive
Cc1ccc(Cn2c(=S)[nH]c3ccc(N4CCOCC4)cc3c2=O)o1	DT40 TDP1 no CPT 16µM, TDP1 cell CPT inconclusive, KB-V1 cytotox inconclusive, KB-3-1 cytotox inconclusive
Nc1c(-c2ccc3c(c2)OCCO3)oc2ccccc2c1=O	DT40 TDP1 no CPT inconclusive, KB-V1 cytotox inconclusive, KB-3-1 cytotox inconclusive
CCOc1ccc(N(Cc2cc3cc(C)ccc3[nH]c2=O)C(=O)COC)cc1	TDP1 cell CPT inconclusive, KB-V1 cytotox inconclusive, HT1080-NT tox inconclusive
CCOC(=O)c1c(-c2ccc(OC)cc2)csc1NC(=O)CCN1C(=O)c2ccccc2C1=O	DT40 TDP1 no CPT inconclusive, TDP1 cell CPT 16.4µM
COc1cccc(OC)c1C(=O)NCCc1csc(-c2ccc(Cl)cc2)n1	DT40 TDP1 no CPT inconclusive, TDP1 cell CPT inconclusive (no result: HT1080-NT tox, HT1080 IDH1KD tx)
Cc1ccc(S(=O)(=O)N2CCCC2)cc1S(=O)(=O)N1CCCC1	KB-V1 cytotox inconclusive
CCN(CC)c1ccc(NC(=O)c2ccco2)cc1	KB-V1 cytotox inconclusive
O=C(NC(=S)NC1CCS(=O)(=O)C1)c1ccccc1 (stereo unspecified)	KB-V1 cytotox inconclusive, KB-3-1 cytotox inconclusive
COc1ccccc1NS(=O)(=O)c1cc(NC(=O)c2ccccc2[N+](=O)[O-])ccc1N1CCOCC1	DT40 TDP1 no CPT inconclusive, TDP1 cell CPT inconclusive
CCOc1ccc2[nH]cc(S(=O)(=O)c3ccc(F)cc3)c(=O)c2c1	DT40 TDP1 no CPT 9.2µM, TDP1 cell CPT 9.2µM, KB-3-1 cytotox inconclusive
Cc1nnc2sc(-c3csc4c3CCCC4)nn12	KB-V1 cytotox 7.3µM, KB-3-1 cytotox 8.2µM
COc1ccc(-c2ccc([C@H]3[C@H]4C=CC[C@@H](C)[C@@H]4C(=O)N3Cc3ccccc3)c(F)c2)cc1OC	DT40 TDP1 no CPT 16.4µM, TDP1 cell CPT 18.4µM, KB-V1 cytotox inconclusive, HT1080-NT tox inconclusive, KB-3-1 cytotox inconclusive, HT1080 IDH1KD tx inconclusive
COc1ccccc1N(CN1CCCC1=O)C(=O)c1c(F)cccc1Cl	DT40 TDP1 no CPT 10.3µM, TDP1 cell CPT 20.6µM
COCCn1c(SCC(=O)Nc2cc(C)cc(C)c2)nc2ccccc2c1=O	DT40 TDP1 no CPT inconclusive, TDP1 cell CPT inconclusive
O=C(CCc1ccccc1)N1CCCN(C(=O)CCc2ccccc2)CC1	DT40 TDP1 no CPT inconclusive, KB-V1 cytotox 21µM
COC(=O)CC1(C(=O)OC)Nc2cc(Cl)c(Cl)cc2S(=O)(=O)N1O (stereo unspecified)	none
COc1ccc(CCCc2nnc(SCC(=O)Nc3ccc(C)cc3)o2)cc1	none (no result: HT1080-NT tox, HT1080 IDH1KD tx)
Cc1cc2nc(-c3ccc(Cl)cc3)c(Cc3cccc(Cl)c3)n2c(C)c1Br	none
CCC(C)NC(=O)CSc1nc2c(sc(=S)n2Cc2ccco2)c(=O)n1-c1ccccc1 (stereo unspecified)	DT40 TDP1 no CPT inconclusive
CC(C)NC(=O)N1CC[C@@]2(CCCN(C(=O)c3ccncc3)C2)C1	none (no result: KB-V1 cytotox, HT1080-NT tox, KB-3-1 cytotox, HT1080 IDH1KD tx)
Cc1cccc(NC(=S)N(CCN(C)C)Cc2cc3cccc(C)c3[nH]c2=O)c1	DT40 TDP1 no CPT 6.51µM, TDP1 cell CPT inconclusive, KB-V1 cytotox 16.4µM
O=C(CN1C(=O)C(=O)N(C2CCCC2)C1=O)Nc1ccc(N2CCOCC2)cc1	none
N#C/C(=C/C=C/c1ccccc1)C(=O)Nc1ccccc1	DT40 TDP1 no CPT inconclusive, KB-V1 cytotox 16µM, HT1080 IDH1KD tx inconclusive
Fc1cccc(Cc2c(-c3cccc(Cl)c3)nc3c(Cl)cc(C(F)(F)F)cn23)c1	none
